From PubChem BioAssay AID504660 (National Center for Advancing Translational Sciences (NCATS), 2011) come the findings set out here.

SMILES strings stand for the structures. Hit rate of the full screen: of about 360,000 compounds, about 3,700 (1%) were called active. For the sample, actives were picked, then their nearest neighbours and some compounds at random. Values without a mark were called inactive. No stated cut-off is given here; in the data, active means activation above about 30%; inactive means the rest.

The target in this assay is D(1A) dopamine receptor (Homo sapiens) (UniProt P21728). Kind of assay: Allosteric Agonists of the Human D1 Dopamine Receptor: qHTS. Further: 0% is about no effect. Particulars: HEK293 T-REx D1 cells, calcium flux, agonist mode; at 2 µM; active compounds read high. In a few lines: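 Tetracycline-induced HEK293 TREx D1 cells, force-coupled to calcium signalling, were dye-loaded with a no-wash calcium kit. Compound was pin-added after a 10 s baseline. Fluorescence was read kinetically at 1 cycle/s for 180 s, with calcium rises flagged as agonism.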
Chain of D(1A) dopamine receptor (Homo sapiens) (P21728 whole entry, looked up): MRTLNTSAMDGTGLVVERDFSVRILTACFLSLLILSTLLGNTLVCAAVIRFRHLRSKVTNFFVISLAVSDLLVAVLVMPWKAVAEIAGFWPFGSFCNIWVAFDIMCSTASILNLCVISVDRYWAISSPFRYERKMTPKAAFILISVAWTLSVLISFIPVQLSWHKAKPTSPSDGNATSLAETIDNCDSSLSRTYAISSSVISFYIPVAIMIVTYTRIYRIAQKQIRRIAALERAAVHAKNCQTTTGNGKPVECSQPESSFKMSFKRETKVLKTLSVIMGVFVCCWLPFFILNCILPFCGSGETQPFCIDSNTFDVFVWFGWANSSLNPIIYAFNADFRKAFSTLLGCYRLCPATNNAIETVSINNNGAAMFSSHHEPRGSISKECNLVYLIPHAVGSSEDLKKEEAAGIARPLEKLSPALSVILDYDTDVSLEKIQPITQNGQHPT
With `COc1cccc(N2C(=O)CN(Cc3ccccc3)C2=S)c1`, the activation was 2.26%. To `CCc1cccc(NC(=O)c2cc(-c3ccccc3)n[nH]2)c1` belongs 12.3%. Regarding `O=C(NC(=S)Nc1ccc(Cl)cc1Cl)C1CC1`, the activation was 1.23%. To `Cc1c(NC(=O)c2cc(-c3ccc(Cl)s3)nc3ccccc23)c(=O)n(-c2ccccc2)n1C` belongs 0.635%; to `COc1ccccc1NC(=O)c1sc2nc(C)c(C(=O)Nc3ccc(Cl)cc3)c(-c3ccc(Br)cc3)c2c1N`, 48.4% (active); to `Cc1cccc(Nc2cc(C)nc(-n3nc(C)cc3C)n2)c1`, -1.13%. To `CCOc1ccc(CNC(=O)C2CCCN(S(=O)(=O)N(CC)c3ccc(OCC)cc3)C2)cc1` (configuration not stated) belongs -0.432%; to `COc1cc(CN(C(=O)c2ccccc2Br)c2ccccn2)cc(OC)c1OC`, -2.08%; to `CCCOc1ccc(C(=O)Nc2ccc3oc(-c4cccc(Cl)c4Cl)nc3c2)cc1`, 1.7%. With `c1ccc(C2CNCc3c2ccc2ccccc32)cc1` (configuration not stated) the figure was 45.9% (active); with `Cc1ccc(S(=O)(=O)N2[C@@H](c3cccc(Cl)c3)C(C(=O)O)=CC[C@H]2c2ccc(Cl)c(Cl)c2)cc1`, 43.2% (active). For `CC(=O)Oc1ccccc1C(=O)Nc1ncc([N+](=O)[O-])s1`, the activation is 32.6% (active). As for `COc1ccc(Cl)cc1S(=O)(=O)N1CCC(O)(c2ccc(Cl)cc2)CC1`, the activation is 4.61%. To `COc1ccc(C)cc1NC(=O)C(OC(=O)c1cccc(S(=O)(=O)N(C)c2ccccc2)c1)c1ccccc1` (configuration not stated) belongs 0.857%; to `COc1ccc(-n2c(C)nc3c(cnn3-c3ccc(F)cc3)c2=O)cc1`, 9.13%. With `Cn1c(=O)c2c(nc(SCC(=O)Nc3ccc(F)cc3)n2Cc2ccc(Cl)cc2)n(C)c1=O` the figure was -0.966%; with `C=CCn1c(=N)n(CC(O)COc2ccc(OC)cc2)c2ccccc21` (configuration not stated), 40.4% (active). To `CC(C)(C)N(Cc1ccccc1)C(=O)c1ccncc1` belongs -0.455%; to `CC(=O)N1CCN(C(=O)c2cc(-c3ccc(Cl)s3)nc3ccccc23)CC1`, -0.053%. `COc1cc(Br)cc2cc(S(=O)(=O)c3ccccc3)c(=O)oc12`: the activation was 2.11%. For the compound `CCCCc1nn2c(=O)cc(COC(=O)c3ccc(NC(=O)c4ccccc4C)cc3)nc2s1`, the activation is 4.38%. To `CCOc1ccc(NC(=O)Cn2cc(C(=O)c3ccc(C)cc3)c(=O)c3cc4c(cc32)OCCO4)cc1` belongs 4.93%; to `O=C1C(F)N([S+](=O)([O-])c2ccc3c(c2)OCCO3)CCN1[S+](=O)([O-])c1c(F)cccc1F` (configuration not stated), -0.431%. For `CCCn1c(=N)n(CC(O)COc2ccccc2OC)c2ccccc21` (configuration not stated), the activation was -0.594%.

For `COc1cc(OC)cc(C(=O)N[C@H](C(=O)OCC(=O)NC(C)c2ccccc2)C(C)C)c1` (some centres not stated), the activation was 119% (active).

For the compound `CCc1nnc(SCC(=O)Nc2cc(OC)ccc2OC)nc1CC`, the activation is 0.834%.

For `COc1cccc(CNCCc2c[nH]c3ccccc23)c1OCc1ccccc1F`, the activation is 18.2%. As for `Oc1ccc(Cl)cc1C1C=C(c2ccc3c(c2)OCO3)NC(c2c(F)cccc2Cl)N1` (configuration not stated), the activation was 21.1%. Consider `CC1CN(C(=O)CN2C(=O)NC(C)(c3ccccc3)C2=O)CC(C)O1` (configuration not stated), for which the activation is 0.601%. With `CCOC(=O)c1cc2c(=O)n3ccccc3nc2n(CCCOC)c1=NC(=O)C(C)Oc1ccccc1` (configuration not stated) the figure was -0.224%; with `CCN(Cc1ccccc1)C(=O)c1cn(-c2cccc(OC)c2)c(=O)c2ccccc12`, 0.204%.

Take `O=C(Cc1ccc(S(=O)(=O)N2CCOCC2)s1)NCCC(c1ccccc1)c1ccccc1`: the activation was 2.27%. As for `CCOc1ccc(N(CC)S(=O)(=O)N2CCCC(C(=O)NCc3ccc(SC)cc3)C2)cc1` (configuration not stated), the activation was 15.3%. To `COc1cccc(C(=O)NC2=NC(c3ccc(N(C)C)cc3)CC(=O)N2)c1` (configuration not stated) belongs -0.763%. For the compound `CCOC(=O)CC1COCCN1C(=O)c1cc(COc2ccc(F)c(F)c2)on1` (configuration not stated), the activation was 43.4% (active). To `Cc1ccc(C)n1-c1nnc(N2CCC(C(=O)NCc3ccc(F)cc3)CC2)s1` belongs 2.04%. In the case of `Cc1cccc(NC(=O)C2CCN(S(=O)(=O)c3c(C)noc3/C=C/c3ccco3)CC2)c1`, the activation was 1.4%.

As to `CCCCOC(=O)/C(C#N)=C/c1ccc(-c2cccc(C(F)(F)F)c2)o1`, the activation was 6.87%.

In the case of `CCOC(=O)c1ccc(CSc2nnc3cc(C)c4ccccc4n23)cc1`, the activation is 4.34%.

As to `COCc1nc2ccccc2n1Cc1ccccc1Br`, the activation is 30.7% (active). With `c1ccc2cc(OCCN3CCCC3)ccc2c1` the figure was 5.59%; with `Cc1cccc(C(=O)Nc2ccc(-c3nc4ncccc4o3)cc2C)c1`, 0.768%; with `CCSc1nsc(NC(=O)Nc2cccc(C(C)=O)c2)n1`, 29.4%. As for `Nc1c(C(=O)c2cccs2)sc2nsc(SCCN3CCCCC3)c12`, the activation is 257% (active).

With `CCOCCCNC(=O)c1ccc2nc(CCc3ccccc3)oc2c1`, the activation is 0.808%. For the compound `O=C1/C(=C/c2coc3ccc(O)cc3c2=O)SC(=S)N1c1ccccc1`, the activation is 5.55%. To `CCOC(=O)C1CCN(C(=O)C2CCN(S(=O)(=O)c3c(C)noc3C)CC2)CC1` belongs -2.99%. With `CCOc1ccc(CN2CCCN(C)CC2)cc1` the figure was 1.05%; with `c1ccc2c(NC3C4CC5CC(C4)CC3C5)nc(N3CCOCC3)nc2c1` (configuration not stated), 38.3% (active). With `CCc1ccc(CNC(=O)c2ccc(CS(=O)c3ccc(Br)cc3)o2)cc1` (configuration not stated) the figure was 2.59%; with `CCc1nnc(SCc2nc(-c3cccc(C)c3)oc2C)c2cc3sc(C)cc3n12`, 1.16%. Turning to `Cc1cc(=O)n(CC(=O)Nc2cccc([N+](=O)[O-])c2)c(-n2nc(C)cc2C)n1`, the activation was -0.478%. Consider `O=C(Cn1cc(SCc2ccccc2)c2ccccc21)N1CCCCC1`, for which the activation is 0.868%. Take `Cc1cccc(C(CC(=O)NCC2(c3ccccc3)CCCC2)c2ccccc2)c1O` (configuration not stated): the activation was 2.41%. To `CCCn1c2ccccc2c2cnn(CC(=O)N(CC)c3cc(C)ccc3C)c(=O)c21` belongs 3.04%; to `O=C(NCCCc1ccccc1)c1ccc2c(c1)sc1nc(-c3ccc(F)cc3)cn12`, 1.38%. To `CCc1ccc(-c2nn(-c3ccccc3)cc2CSC(=N)N)cc1` belongs 47.5% (active).
